From PubChem BioAssay AID1159580 (chemical genetic matrix, 2015)
The whole screen tested about 5,500 compounds, of which about 2,000 (36%) were called active. Another 18% or so got no clear call; they are omitted. Cut-off read from the data, not from the text of the source: active = normalized growth mostly below about 0.91 (no sharp cut-off); inconclusive = no clear call, values can overlap the other calls; inactive = mostly above about 0.92. The list shows a part of the results.

Experiment: chemical genetic growth profiling, strain panel (AID 1159580);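 note: tested at 20 µM; growth read once vehicle control cultures reached saturation at 30 °C; 1 = growth at the plate median or of vehicle wells; lower values mean less growth of the strain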
Conditions: growth OD

Measured: normalized growth

COc1cc(OC)c2c(c1)O[C@H](c1cc(OC)c(OC)c(OC)c1)[C@H](OC(=O)c1cc(OC)c(OC)c(OC)c1)C2
inactive: S. cerevisiae deletion strains, locus YAL013W, strain DEP1, active compounds read low 1.01 | S. cerevisiae deletion strains, locus YBR021W, strain FUR4, active compounds read low 0.998 | S. cerevisiae deletion strains, locus YBR229C, strain ROT2, active compounds read low 1.02 | S. cerevisiae deletion strains, locus YCL029C, strain bik1, active compounds read low 1.01 | S. cerevisiae deletion strains, locus YDL035C, strain GPR1, active compounds read low 0.994 | S. cerevisiae deletion strains, locus YDL074C, strain BRE1, active compounds read low 0.996 | S. cerevisiae deletion strains, locus YDL101C, strain DUN1, active compounds read low 1 | S. cerevisiae deletion strains, locus YDL134C, strain PPH21, active compounds read low 1 | S. cerevisiae deletion strains, locus YDL185W, strain tfp1, active compounds read low 1.01 | S. cerevisiae deletion strains, locus YDL192W, strain arf1, active compounds read low 1 | S. cerevisiae deletion strains, locus YDR101C, strain arx1, active compounds read low 0.999 | S. cerevisiae deletion strains, locus YDR150W, strain NUM1, active compounds read low 1.01 | S. cerevisiae deletion strains, locus YDR162C, strain NBP2, active compounds read low 1 | S. cerevisiae deletion strains, locus YDR318W, strain mcm21, active compounds read low 0.997 | S. cerevisiae deletion strains, locus YDR388W, active compounds read low 1 | S. cerevisiae deletion strains, locus YDR502C, strain sam2, active compounds read low 0.991 | S. cerevisiae deletion strains, locus YEL061C, strain CIN8, active compounds read low 1.01 | S. cerevisiae deletion strains, locus YER110C, active compounds read low 1 | S. cerevisiae deletion strains, locus YER155C, strain BEM2, active compounds read low 1 | S. cerevisiae deletion strains, locus YER167W, strain BCK2, active compounds read low 1.02 | S. cerevisiae deletion strains, locus YGL078C, strain dbp3, active compounds read low 1 | S. cerevisiae deletion strains, locus YGL086W, strain mad1, active compounds read low 0.991 | S. cerevisiae deletion strains, locus YGL248W, strain PDE1, active compounds read low 1.01 | S. cerevisiae deletion strains, locus YGR078C, strain PAC10, active compounds read low 1.02 | S. cerevisiae deletion strains, locus YGR135W, strain pre9, active compounds read low 0.994 | S. cerevisiae deletion strains, locus YGR229C, strain SMI1, active compounds read low 0.993 | S. cerevisiae deletion strains, locus YGR252W, strain gcn5, active compounds read low 0.933 | S. cerevisiae deletion strains, locus YHR030C, strain SLT2, active compounds read low 1.01 | S. cerevisiae deletion strains, locus YHR079C, strain IRE1 (second series), active compounds read low 1 | S. cerevisiae deletion strains, locus YHR094C, strain hxt1, active compounds read low 0.996 | S. cerevisiae deletion strains, locus YHR129C, strain ARP1, active compounds read low 1.01 | S. cerevisiae deletion strains, locus YHR200W, strain rpn10, active compounds read low 0.999 | S. cerevisiae deletion strains, locus YIL066C, strain RNR3, active compounds read low 0.997 | S. cerevisiae deletion strains, locus YIL073C, strain SPO22, active compounds read low 0.995 | S. cerevisiae deletion strains, locus YIL125W, strain kgd1, active compounds read low 1 | S. cerevisiae deletion strains, locus YIR030C, strain dcg1, active compounds read low 1.01 | S. cerevisiae deletion strains, locus YJL095W, strain BCK1, active compounds read low 1.01 | S. cerevisiae deletion strains, locus YJL134W, strain LCB3, active compounds read low 1.01 | S. cerevisiae deletion strains, locus YJL168C, strain set2, active compounds read low 1 | S. cerevisiae deletion strains, locus YJL187C, strain SWE1 (second series), active compounds read low 1 | S. cerevisiae deletion strains, locus YJR043C, strain POL32, active compounds read low 0.992 | S. cerevisiae deletion strains, locus YJR075W, strain HOC1, active compounds read low 1 | S. cerevisiae deletion strains, locus YKL009W, strain mrt4, active compounds read low 0.983 | S. cerevisiae deletion strains, locus YKL068W, active compounds read low 1.01 | S. cerevisiae deletion strains, locus YKL085W, strain MDH1 (second series), active compounds read low 0.993 | S. cerevisiae deletion strains, locus YKL085W, strain MDH1, active compounds read low 0.993 | S. cerevisiae deletion strains, locus YKL190W, strain CNB1, active compounds read low 0.998 | S. cerevisiae deletion strains, locus YKR001C, strain vps1, active compounds read low 0.99 | S. cerevisiae deletion strains, locus YLR039C, strain RIC1, active compounds read low 1.01 | S. cerevisiae deletion strains, locus YLR058C, strain SHM2, active compounds read low 1.01 | S. cerevisiae deletion strains, locus YLR102C, strain apc9, active compounds read low 1 | S. cerevisiae deletion strains, locus YLR262C, strain YPT6, active compounds read low 1.02 | S. cerevisiae deletion strains, locus YLR268W, strain sec22, active compounds read low 1.01 | S. cerevisiae deletion strains, locus YLR330W, strain CHS5, active compounds read low 1.01 | S. cerevisiae deletion strains, locus YLR342W, strain FKS1 (second series), active compounds read low 1 | S. cerevisiae deletion strains, locus YLR371W, strain rom2, active compounds read low 1.01 | S. cerevisiae deletion strains, locus YLR418C, strain cdc73, active compounds read low 0.973 | S. cerevisiae deletion strains, locus YML016C, strain PPZ1, active compounds read low 1 | S. cerevisiae deletion strains, locus YML032C, strain rad52, active compounds read low 0.992 | S. cerevisiae deletion strains, locus YML124C, strain tub3, active compounds read low 1 | S. cerevisiae deletion strains, locus YMR078C, strain ctf18, active compounds read low 1 | S. cerevisiae deletion strains, locus YMR223W, strain ubp8, active compounds read low 0.994 | S. cerevisiae deletion strains, locus YMR263W, strain SAP30, active compounds read low 1 | S. cerevisiae deletion strains, locus YMR307W, strain GAS1, active compounds read low 0.951 | S. cerevisiae deletion strains, locus YNL067W, strain RPL9B, active compounds read low 1.01 | S. cerevisiae deletion strains, locus YNL128W, strain TEP1, active compounds read low 1.02 | S. cerevisiae deletion strains, locus YNL153C, strain GIM3, active compounds read low 1.01 | S. cerevisiae deletion strains, locus YNL233W, strain BNI4, active compounds read low 1 | S. cerevisiae deletion strains, locus YNL250W, strain rad50, active compounds read low 1 | S. cerevisiae deletion strains, locus YNL271C, strain bni1, active compounds read low 1.01 | S. cerevisiae deletion strains, locus YNL298W, strain CLA4, active compounds read low 1.01 | S. cerevisiae deletion strains, locus YNL307C, strain MCK1, active compounds read low 1 | S. cerevisiae deletion strains, locus YNL322C, strain KRE1, active compounds read low 1 | S. cerevisiae deletion strains, locus YNR052C, strain pop2, active compounds read low 1.01 | S. cerevisiae deletion strains, locus YOL006C, strain TOP1, active compounds read low 0.983 | S. cerevisiae deletion strains, locus YOL012C, strain htz1 0.884 | S. cerevisiae deletion strains, locus YOL147C, strain pex11, active compounds read low 0.996 | S. cerevisiae deletion strains, locus YOR061W, strain CKA2, active compounds read low 1 | S. cerevisiae deletion strains, locus YOR069W, strain VPS5, active compounds read low 0.999 | S. cerevisiae deletion strains, locus YOR136W, strain idh2, active compounds read low 0.997 | S. cerevisiae deletion strains, locus YOR144C, strain elg1, active compounds read low 1 | S. cerevisiae deletion strains, locus YOR184W, strain ser1, active compounds read low 0.987 | S. cerevisiae deletion strains, locus YOR316C, strain cot1, active compounds read low 1 | S. cerevisiae deletion strains, locus YPL055C, strain LGE1, active compounds read low 0.989 | S. cerevisiae deletion strains, locus YPL241C, strain CIN2, active compounds read low 0.986 | S. cerevisiae deletion strains, locus YPR119W, strain clb2, active compounds read low 0.995 | S. cerevisiae deletion strains, locus YPR141C, strain kar3, active compounds read low 1 | S. cerevisiae deletion strains, locus YPR163C, strain tif3, active compounds read low 0.997 | S. cerevisiae deletion strains, locus YPR167C, strain met16, active compounds read low 1.01 | S. cerevisiae deletion strains, strain wtn01, active compounds read low 0.992 | S. cerevisiae strains, strain wild type, active compounds read low 1.01
